Laboratory results reported in PubChem BioAssay AID492998 (Southern Research Specialized Biocontainment Screening …, 2010).
Screen size: about 2,300 compounds; about 550 (24%) were called active. The rule behind the calls is not given here. Only a sample is shown. Results with a measured potency or affinity are listed apart.

Test: Vero E6 cell cytotoxicity, dose response, cytotoxicity control for non-replicating M. tuberculosis project, secondary assay (AID 492998)
Conditions: series mostly up to 20 µM
With `CCOC(=O)COc1ccc2c(c1)c(C(C)=O)c(C)n2Cc1ccccc1` the outcome was “inactive”.
In the case of `Cc1c(C(=O)N(C)C)sc2nc(-c3ccccn3)[nH]c(=O)c12`, the outcome is reported as “inactive”.
With `Cc1nnc(SCCC(=O)Nc2ccc(Cl)cc2)o1` the outcome was “inactive”.
With `CCOc1ccc2nc(/N=C/c3nc(-c4ccccc4)oc3O)sc2c1` the outcome was “inactive”.
With `O=C(COc1ccccc1)NNc1nc2ccccc2s1` the outcome was “inactive”.
For `Cc1nc2ccc(OC(=O)c3ccccc3)cc2s1`, the outcome was “inactive”.
In the case of `CCOc1ccc(OCC(=O)Nc2nccs2)cc1`, the outcome is reported as “inactive”.
In the case of `CCCNC(=O)OCC12CC3CC(CC(C3)C1)C2`, the outcome is reported as “inactive”.
In the case of `N=C1/C(=C/c2ccc(OC(=O)c3ccco3)cc2)C(=O)N=C2SC=CN12`, the outcome is reported as “inactive”.
For `c1ccc(CNCCC(Cc2ccccc2)c2ccco2)cc1` (configuration not stated), the outcome was “inactive”.
In the case of `CC(C)(C)C(=O)/C=C/Nc1ccccc1O`, the outcome is reported as “inactive”.
For `CC(=O)c1ccc(Sc2nnnn2-c2ccccc2)c([N+](=O)[O-])c1`, the outcome was “inactive”.
In the case of `Cc1cc(C)n(C(=O)c2ccc([N+](=O)[O-])cc2[N+](=O)[O-])n1`, the outcome is reported as “inactive”.
With `O=C(NCc1cccs1)c1ccc([N+](=O)[O-])cc1` the outcome was “inactive”.
With `CC(=O)Nc1ccc(NC(=O)c2cc([N+](=O)[O-])cc([N+](=O)[O-])c2)cc1` the outcome was “inactive”.
In the case of `COc1ccc2cc(C(=O)NCc3ccccc3)c(=O)oc2c1`, the outcome is reported as “inactive”.
For `CC(C)OC(=O)c1cc(C(=O)c2cc(Cl)ccc2O)coc1=N`, the outcome was “inactive”.
For `O=C(NNc1ccc([N+](=O)[O-])cc1)C1CC1c1ccccc1` (configuration not stated), the outcome was “inactive”.
With `CC(C)(C)c1ccc(OCCC(=O)OCC(=O)NC2CC2)cc1` the outcome was “inactive”.
In the case of `O=C(Oc1ccc(F)cc1)c1ccc2c(=O)n3c(nc2c1)CCC3`, the outcome is reported as “inactive”.
In the case of `COC(=O)c1ccc(N2CCN(CCNC(=O)Nc3ccc(OC)cc3)CC2)cc1`, the outcome is reported as “inactive”.
For `C#CCSc1nnc(-c2ccc(O)cc2)o1`, the outcome was “inactive”.
With `C#CCSc1nnc(-c2ccc(C)cc2)o1` the outcome was “inactive”.
In the case of `Cc1cc(Cl)ccc1N(CC(=O)NCc1ccccc1)S(C)(=O)=O`, the outcome is reported as “inactive”.
For `CCCCn1nnc(NC(=O)COc2ccc(Cl)c(C)c2)n1`, the outcome was “inactive”.
In the case of `O=C(COC(=O)CCc1c[nH]c2ccccc12)NCc1ccc2c(c1)OCO2`, the outcome is reported as “inactive”.
For `COc1ccc(OC(=O)CCc2c[nH]c3ccccc23)cc1`, the outcome was “inactive”.
In the case of `N#Cc1ccc(COC(=O)CCc2c[nH]c3ccccc23)cc1`, the outcome is reported as “inactive”.
For `O=C(COC(=O)CCc1c[nH]c2ccccc12)NCc1ccc(Cl)cc1`, the outcome was “inactive”.
In the case of `C=Cc1cccc(NC(=O)COc2ccccc2)c1`, the outcome is reported as “inactive”.
For `COc1ccc(Cc2nnc(SCc3ccc([N+](=O)[O-])cc3)o2)cc1`, the outcome was “inactive”.
For `Cc1[nH]nc2c1C(c1ccc(-c3ccc(Cl)cc3)o1)C(C#N)=C(N)O2` (configuration not stated), the outcome was “inactive”.
In the case of `O=C1/C(=C/c2ccco2)CCC1C1CCCC1` (configuration not stated), the outcome is reported as “inactive”.
For `CC(NC(=O)COc1ccccc1F)C1CC2CCC1C2` (configuration not stated), the outcome was “inactive”.
For `CCOC(=O)c1ccc(NC(=O)CCSCCc2ccccn2)cc1`, the outcome was “inactive”.
In the case of `CCOc1ccc(-c2nc3ccccc3c(=O)o2)cc1`, the outcome is reported as “inactive”.
In the case of `CCOC(=O)N1CCC(NS(=O)(=O)c2cc3c(cc2Cl)NC(=O)CO3)CC1`, the outcome is reported as “inactive”.
With `CCCNC(=O)N1CCC(c2ccc3c(c2)OCO3)CC1` the outcome was “inactive”.
With `OCC1(CCOc2ccccc2)CCN(Cc2cc(Cl)ccc2O)CC1` the outcome was “inactive”.
With `COc1ccc(C2(O)CCN(CCCCOc3ccccc3)CC2)cc1` the outcome was “inactive”.
In the case of `COc1cccc2cc(C(=O)c3ccc([N+](=O)[O-])cc3)oc12`, the outcome is reported as “inactive”.
In the case of `CC1COC(=O)C(NNc2ccc(Cl)c(Cl)c2)=N1` (configuration not stated), the outcome is reported as “inactive”.
With `CC(=O)Nc1cccc(-c2nc3ccccc3c(=O)o2)c1` the outcome was “inactive”.
In the case of `CC(C)Cc1cc(C(=O)Nc2ccc(F)cc2F)no1`, the outcome is reported as “inactive”.
With `CC(C)c1nnc(NC(=O)c2cc3cc(Br)ccc3oc2=O)s1` the outcome was “inactive”.
With `CCCC(=O)Nc1cccc(-c2nc3ccccc3c(=O)o2)c1` the outcome was “inactive”.
In the case of `O=C(Oc1ccc(/C=N/O)cc1)c1ccccc1Cl`, the outcome is reported as “inactive”.
In the case of `O=C(O)CCCCCN1C(=O)/C(=C\c2ccncc2)SC1=S`, the outcome is reported as “inactive”.
With `O=C(NCCN1C(=O)S/C(=C\c2ccccc2F)C1=O)C1CCN(S(=O)(=O)c2cccs2)CC1` the outcome was “inactive”.
For `CN1C(=O)/C(=C/c2cccc(Cl)c2)Sc2ccc(C(=O)N3CCCC3)cc21`, the outcome was “inactive”.
For `O=C(COC(=O)CCN1C(=O)/C(=C\C=C\c2ccccc2)SC1=S)Nc1cc(F)ccc1F`, the outcome was “inactive”.
In the case of `O=C(CC1CC2CCC1C2)NCc1cccs1` (configuration not stated), the outcome is reported as “inactive”.
In the case of `CCOc1ccc(-c2cc(CCCC(=O)NCCC(C)C)no2)cc1`, the outcome is reported as “inactive”.
For `Cc1ccc(N2C(=O)CC(Sc3nccc(C)n3)C2=O)cc1` (configuration not stated), the outcome was “inactive”.
For `Cc1cccc(C2=N/C(=C\c3cccnc3)C(=O)O2)c1`, the outcome was “inactive”.
In the case of `Cc1ccc(-c2noc(CCC(=O)Nc3cccc(C#N)c3)n2)cc1`, the outcome is reported as “inactive”.
For `CCNc1nc(NC(C)(C)C)nc(N2CCCCC2)n1`, the outcome was “inactive”.
In the case of `COc1cc(NC(=O)C/C(C)=N/NC(=O)c2cccs2)c(OC)cc1Cl`, the outcome is reported as “inactive”.
For `O=C(OCC(=O)N1CCCc2ccccc21)c1ccc(S(=O)(=O)C(F)F)cc1`, the outcome was “inactive”.
With `CCOC(=O)COc1ccc2c(c1)C(=O)CC(C)(c1cccnc1)O2` (configuration not stated) the outcome was “inactive”.
For `C/C(=N\NC(=O)c1cccs1)c1ccc2c(c1)OCO2`, the outcome was “inactive”.
With `CC(/C=C/c1ccccc1)=N\NC(=O)c1ccc2c(c1)OCCO2` the outcome was “inactive”.
With `O=C(N/N=C\c1ccccc1OCc1ccccc1)c1ccco1` the outcome was “inactive”.
For `Cc1occc1C(=O)N/N=C/c1ccc[nH]1`, the outcome was “inactive”.
In the case of `O=C(N/N=C/c1ccc[nH]1)c1ccc2c(c1)OCO2`, the outcome is reported as “inactive”.
In the case of `O=C(Oc1cccc2cccnc12)c1ccc2c(c1)OCCO2`, the outcome is reported as “inactive”.
In the case of `COCCCn1c(=NC(=O)c2ccccc2)c(C#N)cc2c(=O)n3cccc(C)c3nc21`, the outcome is reported as “inactive”.
In the case of `CCOC(=O)COc1c(-c2ccc(OC)cc2)oc2ccccc2c1=O`, the outcome is reported as “inactive”.
In the case of `O=C1CC(N2CCN(c3ccc(F)cc3)CC2)C(=O)N1Cc1ccccc1` (configuration not stated), the outcome is reported as “inactive”.
For `O=C1NCC(O)=C1C=Nc1ccccc1O`, the outcome was “inactive”.
For `COC(=O)c1cccc(COC(=O)c2cc3ccccc3oc2=O)c1`, the outcome was “inactive”.
In the case of `O=C(Nc1ccn(Cc2ccccc2)n1)c1ccc(F)cc1`, the outcome is reported as “inactive”.
With `CN(CCCCOc1ccc(F)cc1)Cc1ccccc1` the outcome was “inactive”.
For `O=C(c1ccc([N+](=O)[O-])cc1[N+](=O)[O-])N1CCc2ccccc21`, the outcome was “inactive”.
For `CCOC(=O)c1ccc(COC(=O)c2ccc(-c3nnc(-c4ccccc4)o3)cc2)o1`, the outcome was “inactive”.
With `CC(/C=C/c1cccc([N+](=O)[O-])c1)=N\NC(=O)c1ccncc1` the outcome was “inactive”.
In the case of `NC(=O)C1(N2CCCCC2)CCN(C2CC(=O)N(CCc3ccccc3)C2=O)CC1` (configuration not stated), the outcome is reported as “inactive”.
In the case of `COC(CNC(=O)c1ccc2c3c(onc13)-c1ccccc1C2=O)OC`, the outcome is reported as “inactive”.
With `O=[N+]([O-])c1cc(N=Nc2ccc3ccccc3c2)ccc1O` the outcome was “inactive”.
For `CCCCCCOc1ccc(N2C(=O)CC(N3CCN(C(=O)c4ccco4)CC3)C2=O)cc1` (configuration not stated), the outcome was “inactive”.
For `O=C(Oc1ccccc1)c1ccc(NC(=O)c2ccco2)cc1`, the outcome was “inactive”.
With `O=C(/C=C/Nc1ccccc1O)c1ccco1` the outcome was “inactive”.
With `Nc1nnc(SCCCC(=O)c2ccc(Br)cc2)s1` the outcome was “inactive”.
For `CC(=O)c1c(C)n(C)c2ccc(OC(=O)c3ccco3)cc12`, the outcome was “inactive”.
For `COc1cc(OC)cc(OC(=O)c2ccc3c(=O)n4c(nc3c2)CCC4)c1`, the outcome was “inactive”.
In the case of `COc1ccc(N2C(=O)CC(Sc3nc4ccccc4s3)C2=O)cc1OC` (configuration not stated), the outcome is reported as “inactive”.
With `COc1ccc(C(=O)CCS(=O)(=O)c2ccc(C)cc2)cc1OC` the outcome was “inactive”.
With `O=C1Nc2ccc(Br)cc2/C1=C/C(=O)c1ccc2c(c1)OCO2` the outcome was “inactive”.
In the case of `O=C(N/N=C/C=C/c1ccccc1)c1cccs1`, the outcome is reported as “inactive”.
In the case of `CCOC(=O)Cc1nc2cc(Cl)ccc2o1`, the outcome is reported as “inactive”.
For `c1ccc(-c2nnc(SCc3nnc(-c4cccs4)o3)o2)cc1`, the outcome was “inactive”.
In the case of `O=C1c2ccccc2CC1Sc1nnc(-c2ccncc2)o1` (configuration not stated), the outcome is reported as “inactive”.
With `CCn1cc(C(=O)O)c(=O)c2cc(F)c(N3CCN(C(=S)NC(=O)c4ccccc4)CC3)cc21` the outcome was “inactive”.
With `O=C(COc1ccc(Cl)cc1)Nc1ccc(Cl)cn1` the outcome was “inactive”.
With `COc1cccc(COC(=O)CCNC(=O)c2ccc(Cl)cc2)c1OC` the outcome was “inactive”.
In the case of `CC(/C=C/c1ccco1)=N\NC(=O)c1cccc(Cl)c1`, the outcome is reported as “inactive”.
In the case of `CN(C)CC/C=C1/c2ccc(F)cc2Sc2ccc(Cl)cc21`, the outcome is reported as “inactive”.
With `O=C(COC(=O)c1ccc(Cl)s1)c1ccc[nH]1` the outcome was “inactive”.
In the case of `O=C(NC(=S)Nn1cnc2c(cnn2-c2ccccc2)c1=O)c1ccccc1`, the outcome is reported as “inactive”.
With `CC(NC(=O)c1cc([N+](=O)[O-])cc([N+](=O)[O-])c1)c1ccc(-n2ccnc2)cc1` (configuration not stated) the outcome was “inactive”.
In the case of `Cc1cccc(C)c1NC(=O)c1sc(N)nc1-c1ccccc1`, the outcome is reported as “inactive”.
In the case of `O=C(COC(=O)Cc1ccc(Br)cc1)Nc1ccc(N2CCOCC2)cc1`, the outcome is reported as “inactive”.
With `O=C(COC(=O)c1cc2ccccc2oc1=O)Nc1ccc(F)cc1F` the outcome was “inactive”.
In the case of `Clc1ccc(OC2CCN(Cc3nc(CC4CC4)no3)CC2)cc1`, the outcome is reported as “inactive”.
In the case of `CCOC(=O)CCSc1n[nH]c(=S)s1`, the outcome is reported as “inactive”.
For `C(=C\c1ccccc1)/CSc1nc2ncccc2[nH]1`, the outcome was “inactive”.
For `CC(C)=CCN1CCN(Cc2cn(C(C)C)c3ccccc23)CC1CCO` (configuration not stated), the outcome was “inactive”.
For `Cc1ccc(/C=C2\SC(N3CCCC3)=NC2=O)cc1`, the outcome was “inactive”.
With `CC(C)N1C(=O)NC(=O)C2(Cc3cc([N+](=O)[O-])ccc3N(C)C2c2ccccc2)C1=O` (configuration not stated) the outcome was “inactive”.
In the case of `Cc1ccc(NC(=O)COCC(=O)Nc2ccc(C)cc2)cc1`, the outcome is reported as “inactive”.
For `Cc1ccc(OCC(=O)Nc2ccc([N+](=O)[O-])cc2)cc1`, the outcome was “inactive”.
In the case of `COc1cc(Cl)cc(/C=N/NC(N)=O)c1O`, the outcome is reported as “inactive”.
In the case of `O=C(N/N=C/c1cccc([N+](=O)[O-])c1O)c1cccs1`, the outcome is reported as “inactive”.
For `O=C(N/N=C/C=C/c1ccccc1[N+](=O)[O-])c1ccncc1`, the outcome was “inactive”.
For `O=C(NNc1nc2ccccc2s1)Nc1ccc(F)cc1`, the outcome was “inactive”.
For `NC(N)=N/N=C/c1cccc([N+](=O)[O-])c1O`, the outcome was “inactive”.
With `O=[N+]([O-])c1c(Nc2ccccn2)cc(Cl)c2nonc12` the outcome was “inactive”.
